# Assay results published in PMC4336329 (PLoS ONE, 2015).
# In all, about 310,000 compounds went through this assay and about 14,000 (4.5%) showed an effect of 50% or more. The effect is printed as a negative number. The sample holds strong results, similar compounds and a random draw of the others, so the mix is not that of the screen.
# Target: human ether-à-go-go-related gene (hERG) potassium channel (human, UniProt Q12809)
# Experiment: primary screen, population patch clamp on CHO cells stably expressing hERG; higher = less effect of the substance
# 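Note: peak tail current of the secondary pulse compared with the same well before compound.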
# human ether-à-go-go-related gene (hERG) potassium channel, sequence (Q12809 whole entry, looked up): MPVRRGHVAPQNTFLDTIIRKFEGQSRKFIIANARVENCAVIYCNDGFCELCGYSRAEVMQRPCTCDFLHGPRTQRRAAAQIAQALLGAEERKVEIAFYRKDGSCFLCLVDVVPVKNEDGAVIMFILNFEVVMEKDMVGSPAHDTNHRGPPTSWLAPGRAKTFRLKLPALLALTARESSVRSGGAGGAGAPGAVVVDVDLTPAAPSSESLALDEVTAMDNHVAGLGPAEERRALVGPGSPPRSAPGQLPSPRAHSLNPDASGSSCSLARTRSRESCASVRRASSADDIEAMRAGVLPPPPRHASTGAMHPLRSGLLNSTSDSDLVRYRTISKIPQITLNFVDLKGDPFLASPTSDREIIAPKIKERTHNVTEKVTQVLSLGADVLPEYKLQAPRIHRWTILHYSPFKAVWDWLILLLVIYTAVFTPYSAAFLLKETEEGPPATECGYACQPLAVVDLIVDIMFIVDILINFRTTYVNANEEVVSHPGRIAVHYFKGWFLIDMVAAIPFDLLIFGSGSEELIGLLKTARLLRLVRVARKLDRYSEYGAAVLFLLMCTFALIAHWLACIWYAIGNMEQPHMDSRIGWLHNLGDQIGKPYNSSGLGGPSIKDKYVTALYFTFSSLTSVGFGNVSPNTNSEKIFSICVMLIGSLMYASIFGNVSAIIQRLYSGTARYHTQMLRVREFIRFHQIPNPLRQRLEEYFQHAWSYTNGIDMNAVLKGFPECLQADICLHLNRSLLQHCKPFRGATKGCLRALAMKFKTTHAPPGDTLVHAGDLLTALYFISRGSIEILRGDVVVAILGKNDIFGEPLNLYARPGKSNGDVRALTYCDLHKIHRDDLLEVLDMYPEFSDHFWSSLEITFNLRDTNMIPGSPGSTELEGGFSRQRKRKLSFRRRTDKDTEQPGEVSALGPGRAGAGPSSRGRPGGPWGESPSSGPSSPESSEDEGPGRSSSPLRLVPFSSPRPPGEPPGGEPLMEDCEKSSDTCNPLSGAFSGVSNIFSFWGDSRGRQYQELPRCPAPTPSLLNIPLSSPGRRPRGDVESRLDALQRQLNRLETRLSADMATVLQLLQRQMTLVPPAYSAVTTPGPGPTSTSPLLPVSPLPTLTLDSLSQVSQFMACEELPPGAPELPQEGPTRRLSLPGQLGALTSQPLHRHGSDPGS
row,SMILES,"hERG current change (%, negative = inhibition) at 10uM [%]"
1,COC(=O)C1=C(N)Oc2cc(C)n(Cc3ccco3)c(=O)c2C1c1cccc(Cl)c1 (centres unmarked),-5.24
2,CCOC(=O)Cc1csc(NC(=O)c2ccc(S(=O)(=O)N3CCCCC3)cc2)n1,-42.2
3,Cc1cc(=O)oc2cc(OCC(=O)N3CCN(C(=O)C4COc5ccccc5O4)CC3)ccc12 (centres unmarked),-53.6
4,Cc1ccc(C)c2[nH]c(=O)c(CN(CC3CCCO3)C(=O)NC3CCCCC3)cc12 (centres unmarked),-2.81
5,Cl.O=C(OCCN1CCCCC1)c1cccc(Cl)c1,-30.6
6,CCOC(=O)c1sc2nc(SCC#N)n(CCCN3CCCC3=O)c(=O)c2c1C,-62.9
7,CC(=O)c1cccc(NC(=O)CCCNC(=O)c2ccc(Cl)cc2)c1,2.99
8,C#Cc1cccc(-n2nnc(C(C)=O)c2C)c1,15.5
9,CCN(CC)CCNC(=S)NC(=O)c1cn(-c2ccccc2)nc1-c1ccc(OC)cc1,-27.3
10,COc1ccccc1S(=O)(=O)Cc1ccc(C(=O)NCc2ccc(C)cc2)o1,-28.4
11,COc1ccccc1OCCNC(=O)c1cc([N+](=O)[O-])cc([N+](=O)[O-])c1,12.2
12,Cc1ccc(C)c(C(C)NC(=O)c2ccncc2)c1 (centres unmarked),-7.4
13,O=C(N[C@@H](Cc1ccccc1)c1nc2ccccc2[nH]1)c1cc([N+](=O)[O-])ccc1Cl,-28
14,O=C1Nc2ccc(S(=O)(=O)NCc3ccco3)c3cccc1c23,-16.2
15,O=C(CC1C(=O)NCCN1Cc1ccc(Cl)c(F)c1)NCCc1cccnc1 (centres unmarked),-12.7
16,CCCSCCCNC(=O)Cn1cc2c(n1)CCC(C)C2 (centres unmarked),-12.8
17,CC(=O)c1ccc(NC(=O)CSc2nnc(-c3ccco3)c(-c3ccco3)n2)cc1,-33
18,COc1cc2c(c(O)c1OC)C(=O)C(OC)CCC2 (centres unmarked),-3.32
19,COc1ccc(N2CCN(C(=O)c3ccc4c(c3)[nH]c(=S)n3c5ccccc5nc43)CC2)cc1,16.7
20,COc1ccc(OC)c(CNC(=O)C(C)n2nc(C)c3c(C)n(-c4ccccc4)nc3c2=O)c1 (centres unmarked),-7.41

row,SMILES,"hERG current change (%, negative = inhibition) at 10uM [%]"
1,CCn1c(COc2ccc(=O)n(-c3ccccc3)n2)nnc1SCC(=O)OC,9.02
2,CC1=NNC(=O)C1CCC(=O)N/N=C(\C)c1ccccc1 (centres unmarked),28.3
3,COc1ccc2c(c1)C=C(CN1CCC(CO)(CCc3ccccc3)CC1)CO2,-77.1
4,CCC(=O)N1CCN(c2ccccc2NC(=O)Cc2ccc(Cl)cc2)CC1,-68.6
5,CCOc1cc2[nH]c(=O)n(CCCC(=O)NCc3ccc(OC)cc3)c(=O)c2cc1OCC,8.71
6,CCn1c(=O)n(CC)c2cc(NC(=O)CSc3ccc([N+](=O)[O-])cn3)ccc21,-5.04
7,Cc1ccccc1CN1[C@@H]2c3ccccc3C[C@@H]2OCCS1(=O)=O,-3.4
8,N#Cc1ccc(OCC(=O)N2CCN(S(=O)(=O)c3cccc(Cl)c3)CC2)cc1,-71.4
9,CCOc1ccc(Nc2nc(N)nc(CN(C)C3CCCCC3)n2)cc1,-71.5
10,O=C(CN(Cc1ccccc1F)C(=O)c1ccco1)NCc1ccc(F)cc1,-50.7
11,Cc1cc(C(F)(F)F)nc(CCNCc2c(C(=O)N3CCCC3)nc3ccccn23)n1,-14.4
12,Cc1ccc(OCC(=O)NCC(=O)Nc2ccc(F)c(F)c2F)c([N+](=O)[O-])n1,-34.4
13,Cc1ccc(-c2nn3c(C)nnc3s2)cc1NCc1c(F)cccc1Cl,2.39
14,CCN(CC)CCNc1nc(-c2ccccc2)c2c(c1C#N)CC(C)(C)OC2,-66.4
15,Cc1cc(C(c2nnnn2Cc2ccccc2)N2CCOCC2)c(C)n1-c1ccc2c(c1)OCO2 (centres unmarked),-32.1
16,O=C(NCC1CCCO1)c1ccc[nH]1 (centres unmarked),12.3
17,Cc1ccc(S(=O)(=O)NNC(=O)c2ccc3ccccc3n2)cc1,3.47
18,CCN1CCCC1Cn1cnc2c([nH]c3ccc(C)cc32)c1=O (centres unmarked),-70
19,CCCCN(CCCC)CCNC(=O)CN1C(=O)CSc2ccc(S(=O)(=O)N3CCOCC3)cc21,-38.8
20,C=CC(C)(C)c1[nH]cnc1/C=C1\NC(=O)C(C(C)C)NC1=O (centres unmarked),3.54

row,SMILES,"hERG current change (%, negative = inhibition) at 10uM [%]"
1,Cc1sc2ncn(CC(=O)NCCCC(=O)N3CCN(Cc4ccc5c(c4)OCO5)CC3)c(=O)c2c1C,-6.94
2,CCCC(c1c(C)n(C)n(-c2ccccc2)c1=O)c1c(C)n(C)n(-c2ccccc2)c1=O,0.692
3,COc1ccccc1CNC(=O)c1c(O)c2cc(OC)c(OC)cc2[nH]c1=O,6.86
4,CCc1nn(CCCC(=O)NCc2ccco2)c(=O)c2cc3occc3n12,-14
5,CN(C/C=C/c1ccccc1)C1CCCCC1,-21.7
6,O=C(COc1ccc2ccccc2c1Br)Nn1cnnc1,-1.78
7,CN(Cc1ccccc1)C(=O)CCS(=O)(=O)c1cc2c(cc1Cl)NC(=O)CO2,-38.9
8,Cc1nn(C)c(C)c1CN(Cc1nc(CCC(C)C)no1)C(C)C,13
9,COc1ccccc1NC(=O)c1ccc(C)c(S(=O)(=O)N2CCCCC2)c1,-8.22
10,COc1ccc(CNCc2cc3c(C(C)(C)C)nn(-c4ccccc4)c3[nH]c2=O)cc1,-24
11,Cc1ccc(-n2ncc3c(NCc4ccccn4)ncnc32)c(C)c1,-7.46
12,O=C(c1ccc(N2CCN(S(=O)(=O)c3ccccc3)CC2)c([N+](=O)[O-])c1)N1CCOCC1,-35.1
13,O=C(NCCC1CCCCN1S(=O)(=O)c1cccs1)C(=O)Nc1ccccc1 (centres unmarked),-10.1
14,O=C(c1ccc(NC2=NC3CS(=O)(=O)CC3S2)cc1)N1CCN(c2ccc(F)cc2)CC1 (centres unmarked),6.4
15,CC(C)N(C)C(=O)c1ccc(OC2CCN(CCc3ccccc3)CC2)cc1,-40.8
16,Cc1ccc(S(=O)(=O)NC(C)(C)CSc2ncccn2)cc1,-4.42
17,O=C(NCC1CCCN1S(=O)(=O)c1cccs1)c1cccc([N+](=O)[O-])c1 (centres unmarked),-24.5
18,Cc1ccc(C)c(S(=O)(=O)NNC(=O)Nc2ccccc2Cl)c1,5.51
19,CC(C)OCC(O)CN1CCC(Cc2ccccc2)CC1.Cl (centres unmarked),-56.9
